A selection: hits, their analogues and other compounds. The true share with any hit is near 12%.
JMJD2A Tudor inh: qHTS Assay for Inhibitors of JMJD2A-Tudor Domain | AlphaScreen JMJD2A-Tudor / H3K4me3 peptide binding | 4.4% of 390,000 active | Potency, µM (doses to about 114 µM), for inactives: at the top dose activity change, negative = inhibition, hits mostly inhibitors | Lysine-specific demethylase 4A (Homo sapiens), O75164; further: on the % scale 0 is the no-effect control and ±100 the full control effect; nearly all actives have a fitted effect of over 50% in size
Target sequence (O75164 whole entry, looked up, the tested form may be a part): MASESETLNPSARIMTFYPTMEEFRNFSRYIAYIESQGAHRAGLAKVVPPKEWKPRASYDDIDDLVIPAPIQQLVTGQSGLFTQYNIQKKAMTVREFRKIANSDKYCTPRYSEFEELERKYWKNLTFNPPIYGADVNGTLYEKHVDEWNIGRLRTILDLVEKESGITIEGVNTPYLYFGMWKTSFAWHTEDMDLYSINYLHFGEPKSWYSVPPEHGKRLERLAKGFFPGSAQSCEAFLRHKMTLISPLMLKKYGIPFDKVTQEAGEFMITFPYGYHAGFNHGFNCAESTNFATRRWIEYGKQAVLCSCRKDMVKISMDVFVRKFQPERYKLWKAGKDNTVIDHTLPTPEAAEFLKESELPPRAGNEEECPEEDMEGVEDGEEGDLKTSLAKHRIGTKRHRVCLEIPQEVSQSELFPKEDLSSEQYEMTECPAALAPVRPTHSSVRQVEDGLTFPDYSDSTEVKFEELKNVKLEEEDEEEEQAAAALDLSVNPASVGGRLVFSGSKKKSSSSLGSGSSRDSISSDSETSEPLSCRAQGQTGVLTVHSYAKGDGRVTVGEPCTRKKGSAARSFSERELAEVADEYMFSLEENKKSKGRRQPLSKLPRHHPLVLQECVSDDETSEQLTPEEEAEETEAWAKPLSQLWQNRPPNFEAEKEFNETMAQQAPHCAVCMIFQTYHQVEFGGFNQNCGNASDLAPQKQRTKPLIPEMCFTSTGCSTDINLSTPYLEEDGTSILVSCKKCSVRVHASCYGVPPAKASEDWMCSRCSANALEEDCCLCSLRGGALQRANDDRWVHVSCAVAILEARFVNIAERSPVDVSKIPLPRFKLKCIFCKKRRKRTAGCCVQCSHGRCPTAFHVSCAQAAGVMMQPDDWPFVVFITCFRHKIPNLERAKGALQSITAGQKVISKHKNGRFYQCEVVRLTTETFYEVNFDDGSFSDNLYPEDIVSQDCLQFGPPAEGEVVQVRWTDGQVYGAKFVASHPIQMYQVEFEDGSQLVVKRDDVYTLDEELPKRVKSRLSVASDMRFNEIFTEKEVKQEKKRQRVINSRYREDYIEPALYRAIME
L3MBTL1 inh: qHTS Assay for the Inhibitors of L3MBTL1; Lethal(3)malignant brain tumor-like protein 1 (Homo sapiens), Q9Y468; AlphaScreen L3MBTL1–H3K9me1 peptide binding; Potency, µM (series often up to 57.1 µM), inactives show at the top dose activity, negative = inhibition, hits mostly inhibitors; 0.66% of 230,000 active; AID 485360, 2010; further: on the % scale 0 is the no-effect control and ±100 the full control effect; nearly all actives have a fitted effect of over 60% in size
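L3MBTL1 (50 nM) pre-complexed 30 min with biotinylated H3(1-15)K9me1 peptide (75 nM), then compounds added for 30 min at room temperature; AlphaScreen streptavidin donor/nickel chelate acceptor beads (10 ug/mL final) read after 30 min dark incubation.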
BAZ2B block: qHTS Assay for Inhibitors of BAZ2B | AlphaScreen BAZ2B-H3K14Ac peptide displacement | Potency, µM (top dose mostly 114 µM), for the others: at the top dose activity change, negative = inhibition, most hits filed as inhibitors | 4.4% of 360,000 active | AID 504333, 2011; further: on the % scale 0 is the no-effect control and ±100 the full control effect; nearly all actives have a fitted effect of over 60% in size
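BAZ2B (50 nM) with biotin-H3(5-23)K14Ac peptide (50 nM) in PBS pH 7.4, 0.01% Tween-20, preformed 30 min, then compound 30 min at room temperature; top concentration 110uM. AlphaScreen streptavidin donor/nickel chelate acceptor beads (10 ug/mL final), 20 min dark, signal read.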
HP1b binding inh: HTS for Inhibitors of HP1-beta Chromodomain Interactions with Methylated Histone Tails. Chromobox protein homolog 1 (Homo sapiens), P83916. AlphaScreen HP1-beta / biotin-H3K9me3 peptide binding. Potency, µM (doses to about 114 µM), inactives show at the highest dose activity change, negative = inhibition, most hits filed as inhibitors. 0.56% of 390,000 active; further: nearly all actives have a fitted effect of over 70% in size
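Compound inhibition of the preformed complex between 50 nM HP1-beta and 50 nM biotinylated H3K9me3 peptide was read by AlphaScreen. Buffer was PBS pH 7.4 with 0.01% Tween-20. Incubations ran 30 min at room temperature, with 10 ug/mL donor/acceptor beads.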
Sfp PPTase inh: qHTS Assay for Inhibitors of Bacillus subtilis Sfp phosphopantetheinyl transferase (PPTase). 4'-phosphopantetheinyl transferase ffp (Bacillus subtilis), Q9F4F7. Biochemical Sfp PPTase activity, qHTS. Potency, µM, without a hit: largest response in the series, negative = inhibition, usual class: inhibitors. 3.5% of 310,000 active. AID 1490, 2009;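 further: the enzyme is Sfp with the accession as filed and its product quenches rhodamine fluorescence; 0% = enzyme reaction without inhibitor and -100% = no enzyme wells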
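Step 1, compound plus 15 nM Sfp-PPTase, 15 min, room temperature. Step 2, add rhodamine-CoA (5 uM) and BHQ-2-YbbR (12.5 uM). Step 3, read 525/598 nm fluorescence at 0 and 30 min.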
G9a block: qHTS Assay for Inhibitors of Histone Lysine Methyltransferase G9a | Histone-lysine N-methyltransferase EHMT2 (Homo sapiens), Q96KQ7 | G9a H3K9 monomethylation, AlphaScreen, 2 h | Potency, µM (doses to about 102 µM), inactives show at the highest dose activity, negative = inhibition, actives largely listed as inhibitors | 8.8% of 350,000 active | AID 504332, 2011; further: on the % scale 0 is the no-effect control and ±100 the full control effect; nearly all actives have a fitted effect of over 75% in size
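AlphaScreen detection with an anti-monomethyl H3K9 antibody quantified product after a 2 h room-temperature reaction containing 500 nM biotinylated H3K9 peptide, 20 µM SAM and 20 nM enzyme, which had been preincubated 15 min with compound.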
An asterisk follows results filed as active; ? = inconclusive; . = not tested or not shown; [ ] = remark or other dose. The call rests on the fitted dose curve; in most records, active means well fitted curve in the direction sought with a large enough effect; inconclusive means small, poorly fitted or top-dose-only effect, or another doubt; inactive means no such curve, though single readings can be large; an effect the other way counts as inactive or inconclusive. Potency means the concentration at half of the fitted maximal effect.

SMILES	JMJD2A Tudor inh	L3MBTL1 inh	BAZ2B block	HP1b binding inh	Sfp PPTase inh	G9a block
CC(=O)C1=C(O)C(=O)N(c2cccc(C(=O)O)c2)C1c1ccc(F)cc1 (stereo unspecified)	?	-3%	?	18%	-15%	25µM*
C=CC1=C2C=C(C3CC3)N(C3CCCCC3)C=C2C(=O)C(C)(OC(=O)c2ccco2)C1=O (stereo unspecified)	.	.	.	.	-4%	.
O=C(NCCCn1ccnc1)c1ccncc1	-13%	-9%	56µM*	11%	4%	6%[12.7 µM]
CNc1ccc(C=C2C=Cc3ccccc32)cc1	28µM*	.	.	40µM*	.	.
Cc1ccnc(NC(=O)Cc2ccc(-c3ccccc3)cc2)c1	13%	.	-15%	61%	1%	57%
Cc1cccc(Nc2ccccc2)c1	9%	3%	3%	59%	16%	-9%[12.7 µM]
Cc1cc(C)c(C)c(S(=O)(=O)NCCCn2ccnc2)c1C	-17%	-5%	-38%	25%	8%	16%
Cc1nn(CC(=O)NCCN2CCOCC2)c(=O)c2cc3sccc3n12	6%	.	1%	42%	8%	-12%
COc1ccc(C)cc1Nc1n[n+](-c2ccccc2)c(-c2ccc(N(C)C)cc2)s1	50µM*	0%	28µM*	?	20µM*	50µM*
Cc1cccc(NC(=O)NNC(=O)COc2ccc([N+](=O)[O-])cc2)c1C	-5%	.	-2%	27%	-2%	13%
Cc1cc(SCC(=O)N/N=C/c2ccc(O)c(O)c2)c(C)cc1Br	-34%	.	?	-6%	?	25µM*
CCOc1ccc(CC(=O)NC2CC(=O)N(c3ccc(C)c(C)c3)C2)cc1 (stereo unspecified)	1%	.	-2%	16%	.	17%[59 µM]
COc1ccc(S(=O)(=O)Nc2ccc(NC(C)=O)cc2)cc1Cl	-12%	-4%	-12%	25%	19%	-11%
CCCN(C(=O)CSCC(=O)Nc1cccc(C)c1)c1c(N)n(Cc2ccccc2)c(=O)[nH]c1=O	-23%	.	-5%	11%	15%	20%
CC(C)(C)c1ccc(-c2nnc(SCC(=O)NC3CCS(=O)(=O)C3)n2N)cc1 (stereo unspecified)	-24%	.	.	9%	-22%	20µM*
NC(=O)NNc1ncc(C(F)(F)F)cc1Cl	-11%	25%	3%	10%	50µM*	?
CC1(C)CC(N2CCCC2)=CC(=[N+]2CCCC2)C1	-15%	?	79µM*	-1%	?	?
O=C(CN(Cc1ccco1)C(=O)c1cc(=O)[nH]c2ccccc12)Nc1ccccc1Br	-10%	-2%	0%	17%	12%	13%[59 µM]
Cc1cccc(OS(=O)(=O)NC(=O)OCC2CCCN3CCCCC23)c1 (stereo unspecified)	-15%	.	-3%	32%	29%	9%[59 µM]
Cc1nn(Cc2ccc(Cl)cc2)c(C)c1NC(=O)c1cc(-c2ccco2)on1	-24%	-2%	-7%	23%	-8%	?
COc1cc(Nc2nc(-c3ccccc3)c3cc(C)ccc3n2)cc(OC)c1OC	?	-24%	?	-23%	-26%	40µM*
Cc1ccc(SCC(=O)N2c3ccccc3Sc3ccccc32)cc1	15%	28%	7%	79%	0%	26%[12.7 µM]
CCOc1ccccc1C(=O)Nc1ccccc1-c1ccccc1	24%	32%	53%	103%	6%	27%[59 µM]
O=C(CCCN1C(=O)S/C(=C\C=C\c2ccccc2)C1=O)Nc1ccc(C(=O)O)cc1	-19%	.	56µM*	1%	-6%	?
COc1cc(C(C)=O)ccc1Oc1ncnc2c1cnn2-c1ccc(F)cc1	?	6%	-20%	24%	12%	-5%[59 µM]
SMILES	JMJD2A Tudor inh	L3MBTL1 inh	BAZ2B block	HP1b binding inh	Sfp PPTase inh	G9a block
O=C(CN1CCCc2ccccc21)Nc1cc(S(=O)(=O)N2CCCC2)ccc1Cl	-23%	-3%	-31%	33%	.	25µM*
Clc1ccccc1N1CCN(Cc2ccc(Br)o2)CC1	25µM*	.	.	-11%	.	.
COCCNC(=S)N1CCN(c2nc(-c3ccc(F)cc3)cs2)CC1	-35%	-11%	?	1%	-4%	50µM*
COc1cccc(CN2CCNC(=O)C2CC(=O)NCCc2ccccn2)c1 (stereo unspecified)	-6%	8%	-5%	33%	-17%	?
COCCNc1nc(NCc2ccccc2)c2cnn(C)c2n1	-16%	.	-8%[57.1 µM]	23%	8%	?
Cc1cc2c(s1)c1cnn(Cc3ccc4ccccc4c3)c(=O)c1n2C	-19%	.	.	.	.	.
O=C(/C=C/c1ccccc1)CC(=O)c1ccccc1O	25µM*	-27%	?	-24%	?	16µM*
O=C(CSc1nnc(-c2ccc3c(c2)OCO3)n1-c1ccccc1)c1ccccc1	-3%	3%	-3%	17%	5%	-2%[59 µM]
Cc1ccc2oc(C(=O)Nc3nnc(CC(C)C)s3)cc(=O)c2c1	-5%	.	-3%	49%	.	5%[59 µM]
COC(=O)C1=C(C)N(c2cccc(OC)c2)C(=O)/C1=C\c1ccco1	45µM*	?	18µM*	40µM*	-17%	?
CCn1c(CNS(=O)(=O)c2ccc(Br)cc2)nnc1SC	-12%	.	-15%	36%	15%	60%
Cn1cnnc1Sc1nc2ccccc2nc1NS(=O)(=O)c1ccccc1	-14%	6%	?	37%	1%	50µM*
CCCCC(=O)NC(c1ccccc1Cl)c1ccc2cccnc2c1O (stereo unspecified)	-14%	3%	9%	52%	7%	.
